About 83,000 compounds went through this panel and 20% of them were active in at least one assay; those are over-represented in the sample as a whole.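 Negative percent growth values reflect cell death: -40 means 40% of the cells present at the start died, and -100 means all died.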 Values without a mark were called inactive. Activity calls are given as the source filed them. The calls were made as follows: active = growth percent below 10; inactive = the rest.
Columns and labels:
Experiment in all cases: NCI-60 one-dose screen, 48 h (100 = growth as untreated, 0 = no growth, -100 = all killed)
Settings in all cases: 10 µM unless noted
[1] = test system: T-47D breast
[2] = test system: BT-549 breast
[3] = test system: MDA-MB-435 melanoma
[4] = test system: SW-620 colon
[5] = test system: MCF7 breast
[6] = test system: HCT-116 colon
[7] = test system: HCC-2998 colon
[8] = test system: KM12 colon

Row | SMILES | growth [1] | growth [2] | growth [3] | growth [4] | growth [5] | growth [6] | growth [7] | growth [8]
1 | O=C(CC(=O)C(F)(F)C(F)(F)C(F)(F)F)c1cc2ccccc2o1 | 96% | 111% | 104% | 97.6% | 103% | 102% | 113% | 104%
2 | O=C(O)c1ccccc1Oc1cc(-c2ccco2)nc(OCCN2CCOCC2)n1 | 97.2% | 96.6% | 101% | 115% | 102% | 97.9% | 108% | 111%
3 | COc1cc(-c2nc(-c3ccc(-c4nc5ccc(F)cc5[nH]4)cc3)no2)cc(OC)c1OC | 8.56% (active) | 35.7% | 46.8% | 55.3% | 41.1% | 28.2% | 81.5% | 11.5%
4 | C#C[C@]1(O)CC[C@H]2[C@@H]3CC=C4c5sc(-c6cccc(Br)c6)nc5CC[C@]4(C)[C@H]3CC[C@@]21C | 80.6% | 87.3% | 91.7% | 87.9% | 55.3% | 83.6% | 85.1% | 63.8%
5 | COc1ccccc1-[n+]1cc(-c2ccc(-c3ccccc3)cc2)n2c1CCCCC2 | -5.11% (active) | -1.37% (active) | 6.5% (active) | 14.6% | 4.74% (active) | 6.3% (active) | 21.5% | 4.15% (active)
6 | O=C1SCN(Cc2ccccc2)CN1Cc1ccccc1 | 52.2% | 131% | 73.3% | 34.3% | 22.1% | 70.5% | 115% | 32.4%
7 | CCCCCCCCCCCCCCCC1=NC(C)(C)CN1C(C)C | -11.2% (active) | 71.3% | -59.3% (active) | -69.1% (active) | -27.6% (active) | -73.5% (active) | -89.9% (active) | -73.2% (active)
8 | CC(=O)c1ccc(Br)c([N+](=O)[O-])c1 | 104% | 99.7% | 101% | 120% | 94.1% | 96.9% | 109% | 107%
9 | COc1ccc2c(c1)C1=NN(C(=O)CO)[C@H](c3ccc(OC(F)(F)F)cc3)[C@@H]1CC2 | 82.1% | 127% | 116% | 109% | 83.2% | 92.5% | 91.9% | 102%
10 | COc1ccc(/C(C)=N/NC(=O)c2ccc(S(C)(=O)=O)cc2)cc1OC | 82.6% | 96% | 112% | 103% | 92.9% | 84.7% | 104% | 103%
11 | OC(COCc1ccccc1)COCc1ccccc1 | 101% | 98.6% | 112% | 110% | 92.6% | 99% | 97.9% | 105%
12 | Clc1ccc(-c2cnc3c(-c4ccnc(N5CCNCC5)c4)cnn3c2)cc1 | -55.6% (active) | 78.1% | -51.1% (active) | -50.4% (active) | -63.4% (active) | -68.3% (active) | -43% (active) | -3.73% (active)
13 | ClCCn1cnc2c(SCc3ccccc3Cl)ncnc21 | 52.8% | 44.1% | 37.5% | 28.9% | 21.6% | 32.8% | 51.1% | 34.8%
14 | COc1ccc(CC2c3cc(OC)c(OC)cc3CC[N+]2(C)CCC(=O)OCCCCCOC(=O)CC[N+]2(C)CCc3cc(OC)c(OC)cc3C2Cc2ccc(OC)c(OC)c2)cc1OC (stereo unspecified) | 94.5% | 103% | 96.7% | 100% | 85.2% | 88.5% | 105% | 101%
15 | CCCCc1nc(Cl)c(C2CC(c3ccc(S(N)(=O)=O)cc3)=NN2c2cc(Cl)cc(Cl)c2)[nH]1 (stereo unspecified) | 42.5% | 60.3% | 35.7% | 58% | 6.51% (active) | 14.7% | 29.4% | 32.1%
16 | CCCCCc1c(C)[nH]c(/C=C2\N=C(c3ccc[nH]3)C=C2Oc2ccc(OC)cc2)c1C | -48.5% [100 µM] (active) | -91.5% [100 µM] (active) | -82.2% [100 µM] (active) | -56.5% [100 µM] (active) | -100% [100 µM] (active) | -99.4% [100 µM] (active) | -58.2% [100 µM] (active) | -90.9% [100 µM] (active)

Row | SMILES | growth [1] | growth [2] | growth [3] | growth [4] | growth [5] | growth [6] | growth [7] | growth [8]
17 | O=C1Nc2ccccc2/C1=C\c1nc(C2CCN(S(=O)(=O)c3ccc(F)cc3)CC2)n2ccccc12 | 48.1% | 2.09% (active) | 70.8% | 82.8% | 48.7% | 64.8% | 59.8% | 65.8%
18 | CC1=C(/C=C/C(C)=C/C=C(C(=O)O)\C(C)=C\C(=O)O)C(C)(C)CCC1 | 101% | 100% | 116% | 108% | 93.8% | 105% | 108% | 110%
19 | CN1C(=O)N(C)C2C1NN=c1s/c(=C\c3ccc(C(F)(F)F)cc3)c(=O)n12 (stereo unspecified) | 24.6% | 50.4% | -52.1% (active) | 19.1% | 12% | 26.9% | 54.9% | 16.3%
20 | O=C(NCCN1CCCCC1)n1cc(-c2ccncc2)c(-c2ccc(Cl)c(O)c2)n1 | 79.2% | 68.9% | 58.9% | 100% | 91% | 44.6% | 113% | 102%
21 | CCSCC1CC(O)(c2ccccc2)C(c2ccccc2)C(c2ccc(F)cc2)O1 (stereo unspecified) | -17.5% (active) | -12.1% (active) | -18.8% (active) | -25.8% (active) | 1.86% (active) | -31.2% (active) | 2.23% (active) | -9.64% (active)
22 | CC(C)OC1OC(OC(C)C)C(OC(C)C)OC1OC(C)C (stereo unspecified) | 115% | 102% | 110% | 96.2% | 103% | 88.5% | 121% | 95.2%
23 | CCN(CC)CCCC(C)Nc1ccnc2ccc(Oc3ccccc3)cc12 (stereo unspecified) | 70.7% | 67.3% | 25.8% | 81.3% | 69% | 48.7% | 84% | 86.3%
24 | O=P(O)(O)C(O)(Cc1cccnc1)P(=O)(O)O | 76.6% | 86.3% | 97.6% | 98.7% | 91.2% | 106% | 119% | 100%
25 | c1cc2c(cc1-c1cnc3nonc3n1)OCO2 | 57.7% | 95.2% | 103% | 83% | 49.5% | 102% | 107% | 74.8%
26 | C=C1C(=O)O[C@H]2[C@H]1CC/C(COC(=O)NCc1cccc(OC)c1)=C\CC[C@@]1(C)O[C@@H]21 | 11.9% | 16.6% | 45.5% | -35.4% (active) | 8.22% (active) | -70.9% (active) | 81.6% | 88%
27 | CCCCCCCC/C=C\CCCCCCCC(=O)OCCCCCC | 102% | 114% | 101% | 106% | 105% | 100% | 107% | 102%
28 | c1coc(CNc2c3ccccc3nc3ccccc23)c1 | 69.3% | 97.4% | 87.6% | 42.3% | 21.3% | 24.1% | 68.9% | 85.5%
29 | O=c1c2cc(Br)cc(Br)c2nc(-c2ccc(Cl)cc2)n1/N=C\c1ccccc1F | 69.7% | 88.3% | 81.2% | 82.5% | 56.1% | 32.8% | 85.4% | 72.2%
30 | O=C(NO)c1ccc(CNc2cccc3nc(C4CC4)n(-c4ccccc4)c(=O)c23)cc1 | 22.9% | 64% | 10.3% | 0.537% (active) | 27.6% | -22.1% (active) | 36% | 8.66% (active)
31 | COc1ccc2nc3ccccc3c(NCc3ccc(C)cc3)c2c1 | 30.6% | 51.6% | 42.2% | 18.5% | 3.43% (active) | 8.58% (active) | -57.9% (active) | 37.3%
32 | COc1cc(C2CC(c3ccc(Cl)cc3)=NN2C=O)ccc1Oc1ccnc2cc(Cl)ccc12 (stereo unspecified) | 56.4% | 94.7% | 73.3% | 84.5% | 53.4% | 49.2% | 72.8% | 76.2%

— PubChem BioAssay (NCI)
